Assay outcomes from PubChem BioAssay.
D1 mod = D1 CRE-luciferase signal change, two-sided – cell-based, HEK293 D1, dopamine EC30, D1 allosteric modulator project, primary screen. D(1A) dopamine receptor (Homo sapiens), P21728. dopamine EC30 potentiation; actives deviate in either direction. B-score at 10 µM. 58,000 tested, 5.9% active. AID 641, 2007;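 active = luminescence count or its row- and column-corrected plate score outside the 99.7% band of the plate's sample wells, on either side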
PTK2B oligo ant = antagonists of Pyk2 self-association, primary screen, Q293 cells, FERM NanoBiT luminescence, HTS; Protein-tyrosine kinase 2-beta (Homo sapiens), Q14289; stronger effect = lower value; z-score (the deposit names both 25 µM and 10 µM); 99,000 tested, 0.83% active; AID 1347419, 2020;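 active = Z-score of -3 or lower, scaled per plate to the spread of control and sample wells; inactive = z-score above -3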;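 also: negative z-score means lost luminescence so less FERM oligomerization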
Mac1 fbg inh = inhibitors of CD11b/CD18 adhesion to fibrinogen, primary screen, K562 cells, luminescence. Integrin beta-2 (Homo sapiens) + Integrin alpha-M (Homo sapiens), P05107+P11215. ATPlite luminescence; Mn2+ added to activate the integrin. inhibition, % at 10 µM. 93,000 tested, 0.54% active. AID 1497, 2009;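 active = primary inhibition of 50% or more at 10 µM, then 40% or more on retest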
hDAT+cocaine = changed hDAT dopamine uptake under cocaine IC80, either direction, primary screen, cocaine antagonist project, cell-based, LLC-PK1 hDAT, [14C]-dopamine uptake, MLSMR. 110,000 tested, 1.3% active. Sodium-dependent dopamine transporter (Homo sapiens), Q01959. B-score at 10 µM. AID 449768, 2010. LLC-PK1 hDAT cells, [14C]-dopamine uptake with cocaine IC80; actives deviate in either direction;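 active = Z score or B-score, a plate-position-corrected score, falls beyond the plate's 99.7% confidence bounds, in either direction; inactive = both scores lie inside the 99.7% bounds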;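 also: scored against the spread of the other compound wells on the same plate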
Target sequence (Q01959 whole entry, looked up): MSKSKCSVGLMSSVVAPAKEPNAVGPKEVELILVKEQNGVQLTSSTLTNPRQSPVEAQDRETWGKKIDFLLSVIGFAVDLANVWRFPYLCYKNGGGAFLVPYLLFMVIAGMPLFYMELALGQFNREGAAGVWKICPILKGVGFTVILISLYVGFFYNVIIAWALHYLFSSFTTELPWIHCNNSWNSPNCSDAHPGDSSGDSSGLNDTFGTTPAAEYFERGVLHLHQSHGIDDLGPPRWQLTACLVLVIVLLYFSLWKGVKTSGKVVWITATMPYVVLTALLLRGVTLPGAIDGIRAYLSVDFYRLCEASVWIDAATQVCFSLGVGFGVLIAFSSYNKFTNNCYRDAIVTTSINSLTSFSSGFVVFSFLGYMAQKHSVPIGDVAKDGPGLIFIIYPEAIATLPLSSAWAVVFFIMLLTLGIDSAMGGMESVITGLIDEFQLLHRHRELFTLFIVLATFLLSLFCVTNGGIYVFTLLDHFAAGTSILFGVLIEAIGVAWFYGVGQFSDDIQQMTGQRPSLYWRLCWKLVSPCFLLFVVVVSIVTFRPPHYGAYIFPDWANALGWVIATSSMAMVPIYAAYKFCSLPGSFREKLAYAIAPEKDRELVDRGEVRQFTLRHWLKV
Mac1 fbg enh = enhancers of CD11b/CD18 adhesion to fibrinogen, primary screen, K562 cells, luminescence. 93,000 tested, 0.07% active. Integrin beta-2 (Homo sapiens) + Integrin alpha-M (Homo sapiens), P05107+P11215. activation, % at 10 µM. ATPlite luminescence;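 active = 10 µM primary screen giving 50% or more activity, confirmed by 40% or more on retest at that dose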
FAK inh = FAK kinase inhibitors, primary screen, biochemical; biochemical FAK kinase activity assay; inhibition, %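 (tested at 7 µM)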; AID 727, 2007; 97,000 tested, 0.84% active; in the data active = inhibition above about 19%;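 also: 0% = DMSO and 100% = reference compound high control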
D1 PAM confirm = D1 receptor positive allosteric modulators, retest, confirmation, cell-based, HEK293 D1, CRE-luciferase, duplicate; shares compounds with D1 mod; dopamine EC30 potentiation; stronger effect = higher value; luminescence at 10 µM; 2,200 tested, 88% active; AID 642, 2007;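 active = luminescence in either of two replicates above the same-plate mean plus 3 SD of the low-dose dopamine control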
D1 no dopamine = D1 receptor agonism without dopamine, confirmation, mechanism study for D1 allosteric modulator project, cell-based, HEK293 D1, CRE-luciferase, secondary assay 1. shares compounds with D1 mod. luminescence, no dopamine; stronger effect = higher value. luminescence at 10 µM. 1,900 tested, 0.8% active. AID 646, 2007; in the data active = luminescence above about 3900
Isoprot counter = alters isoproterenol CRE-luciferase response in HEK293 cells | HEK293 D1 CRE-luciferase, isoproterenol EC30 counter-screen | calls only at 10 µM | shares compounds with D1 mod | 2,200 tested, 63% active;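 active = luminescence in either replicate above plate mean of wells with a partly effective reference agonist dose plus 3 SD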;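 also: isoproterenol raises cAMP through native beta-adrenoceptor Gs so signal bypasses D1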
* marks the source's active call; other numbers are inactive results; i = inactive; . = no result given; + = active, no number. The full list was thinned out, with hits kept by preference.

SMILES	D1 mod	PTK2B oligo ant	Mac1 fbg inh	hDAT+cocaine	Mac1 fbg enh	FAK inh	D1 PAM confirm	D1 no dopamine	Isoprot counter
COc1cc2c(cc1OC)-c1cc(NC3CC3)nc(=O)n1CC2	5.7*	0.1	0	-0.047	-2	1	14400*	1568	+
O=C1c2ccccc2C(Nc2ccc(F)c(Cl)c2)N1Cc1ccco1 (configuration not stated)	3.4	.	6	-1.2	3	9	.	.	.
CCOC(=O)C1CCCN(CC(=O)Nc2c(C(=O)OC)[nH]c3ccc(Cl)cc23)C1 (configuration not stated)	1.5	-0.84	7	2.9*	-5	-3	.	.	.
CCCCCCNc1cc2n(c(=O)n1)CCc1cc(OC)c(OC)cc1-2	3.2*	-1	5	0.91	0	6	13732*	1896	+
COC(=O)c1ccc(C2Nc3ccc(/C(C)=N/NC(=O)C(OC)c4ccccc4)cc3C3C=CCC32)cc1 (configuration not stated)	.	-0.16	.	-0.66	.	-2	.	.	.
O=C(CSc1nc2ccccc2[nH]1)Nc1cc(C(F)(F)F)ccc1N1CCOCC1	4*	-2.5	19	0.063	-1	0	7804*	.	i
COc1ccc2nc(NC(=O)Cc3cccs3)sc2c1	.	0.55	-2	-0.0092	0	6	.	.	.
O=c1c2c(-c3ccco3)csc2nc(SCc2cn3cccnc3n2)n1-c1ccccc1	8.4*	-0.06	11	-0.016	1	8	15872*	1792	+
O=C(NCc1ccccn1)C1CCCN(S(=O)(=O)c2cccc3nsnc23)C1 (configuration not stated)	2.4	0.09	-18	0.47	-2	2	.	.	.
CCO[C@H]1OC(C(=O)N2CCOCC2)=C[C@@H](c2coc3ccccc3c2=O)[C@@H]1CCCO	.	.	.	-0.59	.	.	.	.	.
O=C(c1ccc2ncsc2c1)N1CCN(c2ccc(O)cc2)CC1	.	0	-9	0.72	1	1	.	.	.
Cc1cc(=O)oc2cc(OCC(=O)NCCc3nc4ccccc4[nH]3)ccc12	3.2*	0.82	-2	-1.7	18	6	6860*	1464	i
CCOC(=O)c1cc(CC)sc1NC(=O)COC	12*	0.18	-15	-0.45	-3	1	17728*	1632	+
CC(=NCc1ccco1)c1c(C)[nH]n(-c2nc3ccccc3s2)c1=O	0.9	1.2	-1	0.25	-1	0	.	.	.
CCCNc1nc2c(c(=O)[nH]c(=O)n2C)n1CCc1ccccc1	3.1*	.	-10	0.075	-2	.	8752*	1684	i
COc1ccc(CNc2nc(NCc3ccc(OC)cc3)n(S(C)(=O)=O)n2)cc1	4.7*	0.84	18	0.13	-2	0	9448*	1620	+
Cc1ccc(-c2csc3nnc(SCc4csc(C)n4)n23)cc1	9.3*	0.23	9	-0.035	0	-3	22688*	1908	+
O=C(NCc1ccccn1)c1ccc(CNS(=O)(=O)c2ccc(F)cc2)cc1	.	.	-5	.	-2	.	.	.	.
Cc1nn(-c2ccccc2)c(=S)n1-c1ccccc1	-0.27	0.58	5	1.6	0	-1	.	.	.
Cc1cc(Br)c2c(c1)=C(c1sc(N3CCCCCC3)nc1O)C(=O)N=2	6*	0.17	0	-0.16	78	7	18480*	1764	i
Cc1cc2nnc(SCC(=O)Nc3cccc(S(=O)(=O)N4CCOCC4)c3)n2c2ccccc12	.	.	-6	.	0	.	.	.	.
CCCn1c(SCc2ccccc2)nc2c1c(=O)[nH]c(=O)n2C	0.63	0.02	4	-0.015	-5	.	.	.	.
COc1cc2c(cc1OC)-c1cc(NC3CCCCC3)nc(=O)n1CC2	.	-2.2	-8	0.044	-6	-1	.	.	.
Cc1cc(C)n(-c2ncc(-c3ccccc3)nn2)n1	4.5*	.	-2	0.67	2	1	6696*	.	i
COC(=O)Nc1ccc2c(c1)N(C(=O)CCN1CCOCC1)c1ccccc1S2	4.3*	-1.3	4	0.3	4	-1	8120*	1920	i
SMILES	D1 mod	PTK2B oligo ant	Mac1 fbg inh	hDAT+cocaine	Mac1 fbg enh	FAK inh	D1 PAM confirm	D1 no dopamine	Isoprot counter
C=CCn1c(C)cc(C(=O)COc2ncnc3sccc23)c1C	-4.5*	-0.85	-5	0.7	-4	2	.	.	.
Cc1ccccc1OCC(O)Cn1c(NCCN(C)C)nc2c1c(=O)n(C)c(=O)n2C (configuration not stated)	8.2*	.	-12	.	-2	-1	4948	1480	i
N#Cc1nc(-c2ccco2)oc1NCCc1ccccc1	5.5*	0.08	.	0.43	.	-1	13580*	1764	+
CC1(c2cccs2)CC(c2cccs2)=C(C#N)C(=O)N1 (configuration not stated)	1.3	-2	-2	-0.25	0	11	.	.	.
COc1cc(C(=O)N2CCN(c3cc(Cl)ccc3Cl)CC2)cc(OC)c1OC	6.5*	.	10	-0.011	-4	9	10496*	1588	+
COC(=O)c1ccccc1NC(=O)c1sc(N)nc1C	.	-0.66	30	1.5	2	8	.	.	.
COc1ccccc1-c1nnc2sc(-c3cc4ccccc4o3)nn12	3.9*	-0.51	37	.	-4	0	10596*	1704	+
c1ccc2c(c1)OCC(c1csc3ncnc(N4CCOCC4)c13)O2 (configuration not stated)	3.8*	-1.3	6	-0.058	0	2	5072	1584	+
CCn1c(SCC#N)nc2c(c1=O)C1(CCCC1)Cc1ccccc1-2	2.5*	-2.4	20	-1.2	-2	0	7420*	.	i
CCOC(=O)c1c(C)[nH]c(C)c1C(=O)COC(=O)/C=C/c1cccc(F)c1	.	.	4	.	-4	.	.	.	.
C=CCc1ccccc1OCC(O)CNC(C)C (configuration not stated)	-1.6	.	.	-0.77	.	.	.	.	.
